Drawing on the supplement of paper PMC10681739, this text covers TF binding intensity for 40 sequences.

The assay concerns the target T1, ETS1 (UniProt P14921).
T1 sequence: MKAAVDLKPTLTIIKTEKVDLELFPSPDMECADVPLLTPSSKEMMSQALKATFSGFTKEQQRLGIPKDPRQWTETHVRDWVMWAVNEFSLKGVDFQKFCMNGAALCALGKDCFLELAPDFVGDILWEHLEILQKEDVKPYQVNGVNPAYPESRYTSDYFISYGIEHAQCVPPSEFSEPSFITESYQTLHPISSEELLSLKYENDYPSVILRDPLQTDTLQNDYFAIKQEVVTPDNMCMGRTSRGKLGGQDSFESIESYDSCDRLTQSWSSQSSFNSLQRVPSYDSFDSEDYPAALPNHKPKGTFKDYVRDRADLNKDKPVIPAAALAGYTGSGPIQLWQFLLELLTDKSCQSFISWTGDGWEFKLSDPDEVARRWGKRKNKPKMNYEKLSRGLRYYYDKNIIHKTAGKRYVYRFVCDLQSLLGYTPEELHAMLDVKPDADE
Briefly: TF binding intensity (PBM fluorescence), negative control probe (arbitrary fluorescence units); higher = stronger binding. As for the experimental part: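 gcPBM negative-control 36-bp genomic probes lacking TF binding sites. Each was incubated with recombinant human ETS1 or RUNX1 alone and detected by antibody fluorescence. Values are medians over replicate spots (4 spots for the ETS1-RUNX1 arrays, 3 for the ETS1-ETS1 array). The probes sit in constant array flanks that are not printed.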
For the sequence “CTGAGAGCCAGGCCCGTTCCCTCTGAACCTCAGTTC (protein concentration 10 nM)”, the TF binding intensity stood at 103.
Then “TTCTTCCCACCGCAGGGCATCTGCACGGGCCGCTCA (protein concentration 10 nM)”, with 125.
As for “CCTCGGGGGCCAATGTGTGCCTGTGGTGTGCGATTC (protein concentration 10 nM)”, the figure is 121; as for “ACCTCATCGAAAGTCTCTCTGGAGGCTGAGTTTGTC (protein concentration 10 nM)”, 123.
As for “ATGTTTTCGGTTCTTAGGACCCAGGTGCTCACCACA (protein concentration 10 nM)”, the figure is 106; as for “TTATGAACTGTATCATGTGGTTTGAGTTTAATTTGG (protein concentration 1 nM)”, 487; as for “CTGGATTTCTGTACTTTGGTTGGCTTATATTACATC (protein concentration 10 nM)”, 171.
As to “GGGGCCTCGAAGGTCCTCCTGGACTGCAAGAGAGGA (protein concentration 10 nM)”, the TF binding intensity came out at 131.
Regarding “CCCTAAGCGCCTGCGCACATTTGCGCATCGCTCTGC (protein concentration 10 nM)”, the TF binding intensity was 109.
As for “TCTTGTATTTTCCTAAAGATTTGTGTGCTGTTTCTC (protein concentration 10 nM)”, the figure is 100; as for “GGGTGGTGGGGCTTTCTTAGCAGCAAAATGTTCGCG (protein concentration 10 nM)”, 223; as for “AGTTTTTTGTTTTGAGCCGCAGTCTCGCTCTGTCGC (protein concentration 1 nM)”, 351.
Regarding “ACTGATCATCTGAAATGTGGCTAGTGTGAAAATGAA (protein concentration 1 nM)”, the TF binding intensity was determined as 532.
Sequence “AAGGTTCTGATTCCGAGTCCCCTGAGGTGGCAGTGG (protein concentration 10 nM)” showed a TF binding intensity of 111.
As for “GAAGAGCAGGCCTGGCGTCTGCCCGTGCCAGTGTTT (protein concentration 10 nM)”, the figure is 102; as for “TTCAAAGCACATTCACCCACATGATCCTATTGATCT (protein concentration 1 nM)”, 468.
As for “CCCTGAGGTCTATCTTGCTGCAAATTGAATGCCTGC (protein concentration 10 nM)”, the figure is 120; as for “TGACCGGCAGGCCCGAAGCCCCCTGGGATGCCTGGC (protein concentration 10 nM)”, 105; as for “AAATTCTGTAACCAGTGCTCTTGAGCTGCTTGCTGG (protein concentration 10 nM)”, 102.
“GGTATCGAGCTCGGGGGACTGGGCTGCGGGGGACGT (protein concentration 10 nM)” had a TF binding intensity of 264.
Then “TGATTTCTTAAGCCAACCTCAAAAAAAAAAAAAGAG (protein concentration 1 nM)”, with 596; and “ATTCCAATCCTATGTGCTTTAAAGCTTCTAGACATT (protein concentration 10 nM)”, with 119.
Then “CCGCACGCGGGCGCGGGCCAGCTGCAGATGGAGAAC (protein concentration 10 nM)”, with 136; and “TTGTTACACTCCACGCTTTAGCTATTTGTTGCTACT (protein concentration 10 nM)”, with 120.
Consider “GGTAATAGTTACTGCTGTGGTCTGAATGTTTGTGTC (protein concentration 1 nM)”, for which the TF binding intensity stood at 555.
As for “GCTGGGAGACAGAGCCAGACACTGTCTCAAAAAAAA (protein concentration 10 nM)”, the TF binding intensity stood at 110.
As for “GTTTGGCTTTCAGAGTGTGGTTTGGATTCCTAACAG (protein concentration 1 nM)”, the figure is 450; as for “GAGCCCTTCTGGCCTCCCTGTATAAGTCCAGACTGA (protein concentration 10 nM)”, 96.9.
As for “CCAGTGCCCTTGAAATGAAATGGGACTTGCAAGGAG (protein concentration 10 nM)”, the figure is 121; as for “TTATAGGTGAGAGCTACCATGCCTGGTCCTATTTAA (protein concentration 10 nM)”, 97.6; as for “CTCGCGGCGCACTCCCAGAGGCTGGGGGGCCGGGGC (protein concentration 10 nM)”, 183.
Then “TGATCTTTGCTTTGCTTTTTGAAAGATCTGGCAAGG (protein concentration 10 nM)”, with 104.
Consider “ATAAGCCAATTTTTTTTACATTTATGAAATGAGAGA (protein concentration 10 nM)”, for which the TF binding intensity is 105.
As for “GCCCTCTGCGGGGCAACAGCACGAGGCATTACCCCT (protein concentration 10 nM)”, the figure is 107; as for “AAACTAATCAGAATTTAACATCATACATAAATGGCA (protein concentration 10 nM)”, 116.
Regarding “AGTTTCACTGCCCTAAAAATCCTCCGTGCGCCGCCT (protein concentration 10 nM)”, the TF binding intensity turned out to be 123.
Then “TGCCAGGGTGTAATTTTTCCCACTTTCACCTCCTTC (protein concentration 10 nM)”, with 128.
Then “CTGGGGTGGCGCCAGCCTTATTATGACTAACCATGA (protein concentration 10 nM)”, with 105.
As for “CCTTTGTTAGTGATTTGTGGTAGCTAATGTCGTAAT (protein concentration 1 nM)”, the figure is 548; as for “CATTAGATTCTCATAAGGAGCATAACCTAGATCCCT (protein concentration 10 nM)”, 104.
